About 8,800 targets were measured; listed, in parts, are those with a hit and a random draw of the rest. About 0.5% of all pairs of compound and target were hits. Unmarked numbers belong to inactive results.

For 35 targets, log2 fold change results are on record in the supplement of paper PMC10849652.

Sequence of UniProt Q8TD19 (Q8TD19 whole entry, looked up): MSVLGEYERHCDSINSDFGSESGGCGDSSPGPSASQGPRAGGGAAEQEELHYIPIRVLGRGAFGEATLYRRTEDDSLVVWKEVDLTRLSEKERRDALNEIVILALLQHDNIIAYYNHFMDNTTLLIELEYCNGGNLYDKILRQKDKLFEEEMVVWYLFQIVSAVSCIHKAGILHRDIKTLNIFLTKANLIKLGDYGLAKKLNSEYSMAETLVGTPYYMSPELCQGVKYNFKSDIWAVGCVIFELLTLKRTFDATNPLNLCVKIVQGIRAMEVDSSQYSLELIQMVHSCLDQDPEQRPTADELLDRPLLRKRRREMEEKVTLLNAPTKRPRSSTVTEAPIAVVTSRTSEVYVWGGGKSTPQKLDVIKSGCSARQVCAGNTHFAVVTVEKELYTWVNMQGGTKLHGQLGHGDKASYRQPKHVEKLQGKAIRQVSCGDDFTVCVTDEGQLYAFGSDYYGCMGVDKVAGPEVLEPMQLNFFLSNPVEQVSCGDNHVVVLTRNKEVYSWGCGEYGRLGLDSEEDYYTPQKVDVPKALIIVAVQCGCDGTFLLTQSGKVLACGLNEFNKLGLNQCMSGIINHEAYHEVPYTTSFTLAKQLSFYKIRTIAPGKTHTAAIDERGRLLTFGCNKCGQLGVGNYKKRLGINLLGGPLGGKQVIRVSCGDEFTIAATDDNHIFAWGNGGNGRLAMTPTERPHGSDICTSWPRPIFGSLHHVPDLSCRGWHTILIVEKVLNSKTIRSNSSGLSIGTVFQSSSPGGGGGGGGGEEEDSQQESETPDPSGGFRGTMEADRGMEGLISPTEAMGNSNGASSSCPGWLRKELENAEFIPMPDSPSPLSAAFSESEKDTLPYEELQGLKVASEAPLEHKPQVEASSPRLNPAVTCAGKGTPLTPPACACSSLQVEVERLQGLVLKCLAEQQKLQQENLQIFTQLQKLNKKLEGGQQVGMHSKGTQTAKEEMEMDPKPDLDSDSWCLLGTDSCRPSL
Sequence of UniProt P03886 (P03886 whole entry, looked up): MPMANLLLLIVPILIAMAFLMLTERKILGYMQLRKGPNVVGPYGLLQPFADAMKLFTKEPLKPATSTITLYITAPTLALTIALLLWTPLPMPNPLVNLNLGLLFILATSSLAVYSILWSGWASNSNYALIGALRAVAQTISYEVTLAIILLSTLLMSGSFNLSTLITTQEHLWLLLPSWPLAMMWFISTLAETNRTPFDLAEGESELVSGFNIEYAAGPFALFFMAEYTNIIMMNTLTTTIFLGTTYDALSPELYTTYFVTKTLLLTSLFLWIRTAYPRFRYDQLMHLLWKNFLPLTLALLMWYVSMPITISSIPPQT
Sequence of UniProt P35749 (P35749 whole entry, looked up): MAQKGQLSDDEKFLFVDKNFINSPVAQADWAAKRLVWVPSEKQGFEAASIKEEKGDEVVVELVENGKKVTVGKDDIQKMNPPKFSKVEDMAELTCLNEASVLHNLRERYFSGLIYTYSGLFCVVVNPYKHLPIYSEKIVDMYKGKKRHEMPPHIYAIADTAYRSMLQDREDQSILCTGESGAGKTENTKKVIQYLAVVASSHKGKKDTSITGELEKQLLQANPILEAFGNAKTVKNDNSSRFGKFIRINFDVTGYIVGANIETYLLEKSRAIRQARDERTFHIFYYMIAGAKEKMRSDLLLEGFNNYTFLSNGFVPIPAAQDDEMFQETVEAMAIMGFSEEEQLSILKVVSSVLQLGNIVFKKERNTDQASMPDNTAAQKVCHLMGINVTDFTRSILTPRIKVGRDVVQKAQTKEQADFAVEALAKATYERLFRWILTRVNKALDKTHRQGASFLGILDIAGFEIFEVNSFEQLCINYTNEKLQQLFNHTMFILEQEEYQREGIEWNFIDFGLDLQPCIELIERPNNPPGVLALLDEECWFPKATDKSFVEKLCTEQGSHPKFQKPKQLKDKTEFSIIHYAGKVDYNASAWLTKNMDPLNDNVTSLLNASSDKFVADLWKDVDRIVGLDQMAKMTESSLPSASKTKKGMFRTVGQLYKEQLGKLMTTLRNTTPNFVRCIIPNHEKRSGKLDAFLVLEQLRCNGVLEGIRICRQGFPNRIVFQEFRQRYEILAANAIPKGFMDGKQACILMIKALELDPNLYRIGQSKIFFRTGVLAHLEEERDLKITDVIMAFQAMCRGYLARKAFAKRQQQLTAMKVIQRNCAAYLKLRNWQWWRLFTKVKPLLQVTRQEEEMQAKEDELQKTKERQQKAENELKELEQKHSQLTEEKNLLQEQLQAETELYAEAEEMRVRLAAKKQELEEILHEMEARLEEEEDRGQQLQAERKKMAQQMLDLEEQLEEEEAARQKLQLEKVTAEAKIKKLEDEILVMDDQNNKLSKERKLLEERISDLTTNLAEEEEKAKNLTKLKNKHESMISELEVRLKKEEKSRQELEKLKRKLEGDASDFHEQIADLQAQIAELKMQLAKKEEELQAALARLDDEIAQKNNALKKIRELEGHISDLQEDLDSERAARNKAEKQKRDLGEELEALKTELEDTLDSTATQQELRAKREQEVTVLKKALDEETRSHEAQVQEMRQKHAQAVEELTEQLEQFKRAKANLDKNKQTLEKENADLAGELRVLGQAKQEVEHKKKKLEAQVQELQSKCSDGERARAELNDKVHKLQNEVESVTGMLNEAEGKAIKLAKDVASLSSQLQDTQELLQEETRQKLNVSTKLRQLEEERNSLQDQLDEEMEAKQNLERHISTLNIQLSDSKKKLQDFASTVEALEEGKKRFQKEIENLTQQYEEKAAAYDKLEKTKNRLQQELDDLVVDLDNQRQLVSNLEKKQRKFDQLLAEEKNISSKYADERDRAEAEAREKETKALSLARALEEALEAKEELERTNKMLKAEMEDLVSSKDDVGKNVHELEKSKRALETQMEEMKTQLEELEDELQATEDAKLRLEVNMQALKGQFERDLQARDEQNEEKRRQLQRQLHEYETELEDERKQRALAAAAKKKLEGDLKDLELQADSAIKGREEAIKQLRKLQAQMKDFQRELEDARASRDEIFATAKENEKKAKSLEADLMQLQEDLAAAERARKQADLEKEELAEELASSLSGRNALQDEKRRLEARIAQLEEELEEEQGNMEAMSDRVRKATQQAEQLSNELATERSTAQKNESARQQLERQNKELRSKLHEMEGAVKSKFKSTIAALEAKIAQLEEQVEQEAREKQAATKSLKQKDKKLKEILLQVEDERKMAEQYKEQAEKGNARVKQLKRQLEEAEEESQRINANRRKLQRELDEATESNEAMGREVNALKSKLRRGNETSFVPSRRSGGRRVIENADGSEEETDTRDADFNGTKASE
Sequence of UniProt Q13330 (Q13330 whole entry, looked up): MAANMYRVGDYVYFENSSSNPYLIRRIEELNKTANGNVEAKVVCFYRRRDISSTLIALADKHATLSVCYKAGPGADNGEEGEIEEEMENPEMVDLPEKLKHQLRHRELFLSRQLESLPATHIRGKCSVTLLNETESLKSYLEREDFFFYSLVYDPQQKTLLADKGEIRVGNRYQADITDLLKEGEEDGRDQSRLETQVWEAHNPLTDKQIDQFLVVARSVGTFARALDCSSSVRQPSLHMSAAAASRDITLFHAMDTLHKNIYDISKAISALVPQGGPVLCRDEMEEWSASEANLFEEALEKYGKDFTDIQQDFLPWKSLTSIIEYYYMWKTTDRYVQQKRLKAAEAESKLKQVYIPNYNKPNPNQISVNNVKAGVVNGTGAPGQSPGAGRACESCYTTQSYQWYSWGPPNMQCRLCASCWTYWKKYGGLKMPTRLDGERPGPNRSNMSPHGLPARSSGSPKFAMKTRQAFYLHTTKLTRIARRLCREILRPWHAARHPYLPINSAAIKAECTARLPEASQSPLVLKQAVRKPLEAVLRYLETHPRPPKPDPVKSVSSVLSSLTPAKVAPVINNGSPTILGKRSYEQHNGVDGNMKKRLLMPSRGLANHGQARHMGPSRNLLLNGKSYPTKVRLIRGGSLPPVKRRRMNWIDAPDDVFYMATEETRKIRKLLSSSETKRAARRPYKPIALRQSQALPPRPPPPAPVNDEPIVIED
Sequence of UniProt P28331 (P28331 whole entry, looked up): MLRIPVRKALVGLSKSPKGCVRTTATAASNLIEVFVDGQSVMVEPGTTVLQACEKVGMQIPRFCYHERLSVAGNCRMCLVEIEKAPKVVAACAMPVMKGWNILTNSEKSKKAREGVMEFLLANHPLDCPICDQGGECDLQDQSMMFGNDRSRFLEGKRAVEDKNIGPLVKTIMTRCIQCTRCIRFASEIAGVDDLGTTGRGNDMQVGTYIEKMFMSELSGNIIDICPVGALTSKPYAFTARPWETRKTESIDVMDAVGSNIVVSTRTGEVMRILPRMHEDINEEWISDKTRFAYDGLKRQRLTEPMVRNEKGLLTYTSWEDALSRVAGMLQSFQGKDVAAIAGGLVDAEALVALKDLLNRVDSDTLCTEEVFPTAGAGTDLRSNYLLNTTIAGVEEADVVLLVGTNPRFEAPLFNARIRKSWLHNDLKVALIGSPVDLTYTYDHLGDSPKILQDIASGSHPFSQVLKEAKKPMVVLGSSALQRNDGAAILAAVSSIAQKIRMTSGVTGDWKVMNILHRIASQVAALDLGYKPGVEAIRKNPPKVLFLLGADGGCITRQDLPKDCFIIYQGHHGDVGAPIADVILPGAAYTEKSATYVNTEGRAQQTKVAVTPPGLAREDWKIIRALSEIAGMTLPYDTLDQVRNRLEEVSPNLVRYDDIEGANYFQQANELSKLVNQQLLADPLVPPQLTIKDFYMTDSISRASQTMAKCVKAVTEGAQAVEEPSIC
Sequence of UniProt Q15102 (Q15102 whole entry, looked up): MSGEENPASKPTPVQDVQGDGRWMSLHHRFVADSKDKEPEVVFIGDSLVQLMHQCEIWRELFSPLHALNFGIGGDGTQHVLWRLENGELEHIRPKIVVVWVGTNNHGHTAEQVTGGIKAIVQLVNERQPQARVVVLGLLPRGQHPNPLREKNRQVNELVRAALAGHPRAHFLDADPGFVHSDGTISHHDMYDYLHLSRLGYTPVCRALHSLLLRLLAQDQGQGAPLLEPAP
Sequence of UniProt Q9BPZ3 (Q9BPZ3 whole entry, looked up): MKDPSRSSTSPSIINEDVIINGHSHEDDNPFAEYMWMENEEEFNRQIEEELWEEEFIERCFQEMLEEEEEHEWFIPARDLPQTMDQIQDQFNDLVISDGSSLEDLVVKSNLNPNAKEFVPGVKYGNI

Compound in this test: CS(=O)(=O)CCNCc1ccc(-c2ccc3ncnc(Nc4ccc(OCc5cccc(F)c5)c(Cl)c4)c3c2)o1 [lapatinib]
Description: log2 fold change, soluble protein after heating vs DMSO (PISA); higher = thermal stabilisation; K562 lysate, 10 uM; active = over 0.2 and 3.5 SD of the protein, either way, in both replicates (recomputed). A digest of the protocol: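 Thermal stability, expressed as log-two fold change relative to solvent controls, is given from duplicates. Crude K562 extract in PBS pH 7.4 with 1 mM MgCl2, at 1 mg/mL protein, was treated with 10 μM compound for 30 min and heated in aliquots for 3 min across 48°C-58°C. After pooling, adjustment to 0.5% NP-40 at 4°C and centrifugation at 21,000xg for 90 min, supernatant protein was measured by TMTpro 16plex LC-MS/MS with channel sums equalised.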
PARD3 (UniProt Q8TEW0): the log2 fold change is -0.143.

NPM3 (UniProt O75607): the log2 fold change was 0.087. NCK1 (UniProt P16333): the log2 fold change is 0.025.

For MYOM1 (UniProt P52179), the log2 fold change is 0.099.

Turning to OCRL (UniProt Q01968), the log2 fold change was 0.008. With NUP188 (UniProt Q5SRE5), the log2 fold change is -0.063. To NDUFS1 isoform 2 (UniProt P28331) belongs 0.023; to NOB1 (UniProt Q9ULX3), 0.027; to NUMB (UniProt P49757), 0.033. Regarding PAIP2 (UniProt Q9BPZ3), the log2 fold change was 0.013. Consider NEDD8 (UniProt Q15843), for which the log2 fold change was 0.04.

As for NLRP2 (UniProt Q9NX02), the log2 fold change is 0.004.

Consider NAA35 (UniProt Q5VZE5), for which the log2 fold change was 0.009.

In the case of NCAPD2 (UniProt Q15021), the log2 fold change is -0.033. PBK (UniProt Q96KB5): the log2 fold change was -0.024.

PAFAH1B3 (UniProt Q15102): the log2 fold change is -0.034.

PAK4 (UniProt O96013): the log2 fold change is -0.147. To MTA1 (UniProt Q13330) belongs -0.002; to PAN2 isoform 2 (UniProt Q504Q3), -0.044.

Consider OSBPL6 isoform 5 (UniProt Q9BZF3), for which the log2 fold change is 0.077.

In the case of PARP14 (UniProt Q460N5), the log2 fold change is -0.018.

Take PAK1 (UniProt Q13153): the log2 fold change is -0.037. NIPBL (UniProt Q6KC79): the log2 fold change is -0.03.

As for NEK7 (UniProt Q8TDX7), the log2 fold change was -0.035. As to NCKAP1L (UniProt P55160), the log2 fold change is 0.

Consider MYH11 isoform 2 (UniProt P35749), for which the log2 fold change is 0.075.

In the case of OTC (UniProt P00480), the log2 fold change is -0.118. For NUB1 (UniProt Q9Y5A7), the log2 fold change was -0.002.

On to NARF (UniProt Q9UHQ1), for which the log2 fold change was -0.027. As for NEK9 (UniProt Q8TD19), the log2 fold change was -0.013. For the target NMRAL1 (UniProt Q9HBL8), the log2 fold change was -0.003. To NCAPD3 (UniProt P42695) belongs -0.015; to MT-ND1 (UniProt P03886), -0.025. With MTA3 (UniProt Q9BTC8), the log2 fold change was 0.006. Consider NIFK (UniProt Q9BYG3), for which the log2 fold change is -0.004.
